# Data published in PubChem BioAssay (NCATS).
# Unmarked numbers belong to inactive results. Results filed as inconclusive are left out. Where a call stands in place of a potency, no number is given. Active and inactive are the calls of the source. Unless noted, calls follow the shape of the full dose curve.
# How the values were obtained:
# [1] = target: Estrogen receptor (Homo sapiens) (UniProt P03372); experiment: qHTS assay for small molecule agonists of estrogen receptor alpha signaling (AID 588514); also: nearly all actives have a fitted effect of over 70% in size
# Chain of Estrogen receptor (Homo sapiens) (P03372 whole entry, looked up): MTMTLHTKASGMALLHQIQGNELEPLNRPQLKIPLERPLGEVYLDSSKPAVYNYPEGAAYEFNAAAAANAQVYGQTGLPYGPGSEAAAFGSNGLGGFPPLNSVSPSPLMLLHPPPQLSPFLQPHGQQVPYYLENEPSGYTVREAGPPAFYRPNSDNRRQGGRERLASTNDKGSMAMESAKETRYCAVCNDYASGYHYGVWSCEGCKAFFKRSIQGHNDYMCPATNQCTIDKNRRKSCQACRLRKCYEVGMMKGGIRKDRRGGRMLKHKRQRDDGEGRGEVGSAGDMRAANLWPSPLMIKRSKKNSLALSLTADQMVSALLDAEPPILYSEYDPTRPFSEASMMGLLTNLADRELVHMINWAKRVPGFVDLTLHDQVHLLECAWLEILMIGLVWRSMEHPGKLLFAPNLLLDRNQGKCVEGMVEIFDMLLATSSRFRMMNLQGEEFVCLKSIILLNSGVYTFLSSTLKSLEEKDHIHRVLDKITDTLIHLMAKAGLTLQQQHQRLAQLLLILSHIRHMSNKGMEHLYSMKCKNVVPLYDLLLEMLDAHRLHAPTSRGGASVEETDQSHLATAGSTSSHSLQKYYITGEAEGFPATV
# In short: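 Read-out: CCF4 fluorescence from a beta-lactamase reporter in ER-alpha-UAS-bla HEK 293 cells after 18 hrs of compound exposure at 37 C. Normalized to 20 nM 17-beta-estradiol (100%) and DMSO (0%).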
# [2] = target: Bile acid receptor (Homo sapiens) (UniProt Q96RI1); experiment: qHTS assay for small molecule antagonists of farnesoid X receptor signaling (AID 588526); also: potency is read from the fitted curve at half-maximal effect
# Chain of Bile acid receptor (Homo sapiens) (Q96RI1 whole entry, looked up): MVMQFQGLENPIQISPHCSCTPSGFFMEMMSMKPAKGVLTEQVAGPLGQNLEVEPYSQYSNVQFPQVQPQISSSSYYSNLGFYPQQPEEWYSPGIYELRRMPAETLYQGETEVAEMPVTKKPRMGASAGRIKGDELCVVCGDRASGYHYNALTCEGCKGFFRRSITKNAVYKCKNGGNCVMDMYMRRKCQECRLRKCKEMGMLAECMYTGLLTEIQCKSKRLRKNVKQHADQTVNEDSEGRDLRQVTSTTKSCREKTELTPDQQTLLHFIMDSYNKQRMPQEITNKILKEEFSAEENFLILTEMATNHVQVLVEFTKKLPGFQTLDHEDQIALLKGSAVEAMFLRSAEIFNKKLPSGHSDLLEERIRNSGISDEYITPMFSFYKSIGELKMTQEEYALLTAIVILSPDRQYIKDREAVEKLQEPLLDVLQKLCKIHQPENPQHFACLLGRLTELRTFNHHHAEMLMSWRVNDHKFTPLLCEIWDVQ
# In short: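 Concentration-response titrations were fitted to the Hill equation for half-maximal inhibition and maximal response, with data normalised to 50 uM chenodeoxycholic acid and DMSO control wells. Cells: FXR-UAS-bla HEK293T, dialyzed FBS.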
# [3] = target: Glucocorticoid receptor (Homo sapiens) (UniProt P04150); experiment: qHTS assay for small molecule agonists of glucocorticoid receptor signaling (AID 588532; active = well fitted curve in the direction sought with a large enough effect in the signal ratio, with a control signal flat; the % refers to the signal ratio); conditions: HeLa MMTV-bla, beta-lactamase ratio, agonist, 18 h; activation: stronger effect = higher value, percent of dexamethasone control, DMSO zero
# Chain of Glucocorticoid receptor (Homo sapiens) (P04150 whole entry, looked up): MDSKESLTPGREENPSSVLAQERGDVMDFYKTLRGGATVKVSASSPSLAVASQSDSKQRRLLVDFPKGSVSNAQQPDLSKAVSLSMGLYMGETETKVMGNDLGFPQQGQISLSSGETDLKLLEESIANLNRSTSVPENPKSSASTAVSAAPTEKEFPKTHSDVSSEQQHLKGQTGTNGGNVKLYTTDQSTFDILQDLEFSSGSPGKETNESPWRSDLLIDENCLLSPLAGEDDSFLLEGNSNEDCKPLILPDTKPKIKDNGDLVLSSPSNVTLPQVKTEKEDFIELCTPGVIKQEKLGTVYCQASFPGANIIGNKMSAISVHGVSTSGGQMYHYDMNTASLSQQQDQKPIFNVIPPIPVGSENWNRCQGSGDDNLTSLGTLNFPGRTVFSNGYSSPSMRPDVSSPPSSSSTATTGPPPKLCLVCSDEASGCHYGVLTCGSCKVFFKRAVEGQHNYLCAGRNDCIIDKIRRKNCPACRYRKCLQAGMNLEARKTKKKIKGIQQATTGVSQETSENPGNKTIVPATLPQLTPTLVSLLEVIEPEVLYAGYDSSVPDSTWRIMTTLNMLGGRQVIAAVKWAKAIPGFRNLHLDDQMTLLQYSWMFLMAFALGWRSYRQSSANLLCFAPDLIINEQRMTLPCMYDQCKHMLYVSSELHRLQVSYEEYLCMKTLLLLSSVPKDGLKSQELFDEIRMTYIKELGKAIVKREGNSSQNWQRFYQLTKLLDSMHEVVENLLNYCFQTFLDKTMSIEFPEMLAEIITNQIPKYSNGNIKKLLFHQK
# In short: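 Titration series, up to 92 uM, applied to GRE-bla HeLa cells for 18 h at 37 C. Detection by CCF4 FRET substrate after 2 h at RT.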
# [4] = qHTS assay for small molecule agonists of the antioxidant response element (ARE) signaling pathway (AID 651741; active = well fitted activation curve with a large enough effect in the signal ratio; the % refers to the signal ratio; also: potency is read from the fitted curve at half-maximal effect)
# In short: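 Beta-lactamase reporter expression driven by the antioxidant response element in HepG2 cells was detected by fluorescence with LiveBLAzer B/G FRET substrate (2 h, room temperature) following 16 h compound treatment at 37 C.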
# [5] = qHTS assay for small molecule activators of the nuclear factor-kappa B (NF-kB) signaling pathway (AID 651749; active = well fitted activation curve with a large enough effect in the signal ratio; the % refers to the signal ratio; also: series mostly up to about 77 µM); conditions: NF-kB-bla ME-180 cells, beta-lactamase FRET ratio, 16 h; activation: stronger effect = higher value
# In short: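 Beta-lactamase reporter expression, controlled by NF-kB response elements in ME-180 cells, was quantified fluorometrically via FRET disruption; cells at 2,000/well had been incubated with 23 nL test compound for 16 hr.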
# [6] = target: Peroxisome proliferator-activated receptor delta (Homo sapiens) (UniProt Q03181); experiment: qHTS assay for small molecule antagonists of peroxisome proliferator-activated receptor delta signaling (AID 588535; active = well fitted inhibition curve with a large enough effect in the signal ratio, with a control signal flat, not every such curve was filed as active; the % refers to the signal ratio)
# Chain of Peroxisome proliferator-activated receptor delta (Homo sapiens) (Q03181 whole entry, looked up): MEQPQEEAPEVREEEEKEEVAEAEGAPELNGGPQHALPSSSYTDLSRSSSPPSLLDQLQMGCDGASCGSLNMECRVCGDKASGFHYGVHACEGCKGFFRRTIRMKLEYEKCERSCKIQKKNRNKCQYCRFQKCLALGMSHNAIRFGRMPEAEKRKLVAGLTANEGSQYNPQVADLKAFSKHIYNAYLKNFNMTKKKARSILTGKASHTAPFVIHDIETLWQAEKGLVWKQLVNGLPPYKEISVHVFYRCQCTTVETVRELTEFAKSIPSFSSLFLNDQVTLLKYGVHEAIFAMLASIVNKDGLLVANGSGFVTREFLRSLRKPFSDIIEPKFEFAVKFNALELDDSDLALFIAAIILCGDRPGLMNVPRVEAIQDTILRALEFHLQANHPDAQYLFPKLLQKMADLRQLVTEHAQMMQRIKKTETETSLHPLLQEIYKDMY
# In short: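 Compounds tested in titration on PPAR-delta-UAS-bla HEK293T cells grown in charcoal/dextran-stripped serum (2%); beta-lactamase activity read via CCF4 emission at 460 and 530 nm.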
# [7] = target: Peroxisome proliferator-activated receptor gamma (Homo sapiens) (UniProt P37231); experiment: qHTS assay for small molecule agonists of peroxisome proliferator-activated receptor gamma signaling (AID 588536; active = well fitted curve in the direction sought with a large enough effect in the signal ratio, with a control signal flat, not every such curve was filed as active; the % refers to the signal ratio; also: potency is read from the fitted curve at half-maximal effect)
# Chain of Peroxisome proliferator-activated receptor gamma (Homo sapiens) (P37231 whole entry, looked up): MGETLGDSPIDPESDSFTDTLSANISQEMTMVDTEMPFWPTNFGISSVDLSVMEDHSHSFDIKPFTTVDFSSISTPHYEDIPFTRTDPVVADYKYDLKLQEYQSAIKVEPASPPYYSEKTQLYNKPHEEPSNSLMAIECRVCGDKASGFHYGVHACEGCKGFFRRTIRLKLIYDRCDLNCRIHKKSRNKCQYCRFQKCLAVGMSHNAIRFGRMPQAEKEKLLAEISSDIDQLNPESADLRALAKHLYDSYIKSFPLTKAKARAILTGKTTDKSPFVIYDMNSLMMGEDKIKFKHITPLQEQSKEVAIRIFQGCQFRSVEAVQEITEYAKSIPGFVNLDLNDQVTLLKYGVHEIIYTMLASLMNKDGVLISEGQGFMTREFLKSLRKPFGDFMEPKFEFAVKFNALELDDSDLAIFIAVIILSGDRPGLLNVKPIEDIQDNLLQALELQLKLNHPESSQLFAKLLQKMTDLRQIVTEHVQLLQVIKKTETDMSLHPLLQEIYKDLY
# In short: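 Compound treatment: 16 h, 37 C, HEK293 GeneBLAzer cells. Detection: CCF4, 2 h RT. Values: Hill-fit EC50, efficacy as % of 2 uM rosiglitazone.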
# [8] = target: Peroxisome proliferator-activated receptor gamma (Homo sapiens) (UniProt P37231); experiment: qHTS assay for small molecule antagonists of peroxisome proliferator-activated receptor gamma signaling (AID 588537; active = well fitted inhibition curve with a large enough effect in the signal ratio, with a control signal flat, not every such curve was filed as active; the % refers to the signal ratio;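 also: reporter cells co-stimulated with 50 nM rosiglitazone agonist during compound treatment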)
# In short: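 HEK293 cells, PPAR-gamma-UAS-bla, 3000/well. Pre-incubation 6-6.5 h, 37 C. Compound titration with rosiglitazone 50 nM final, 16 h. CCF4 dye, 2 h RT, dual-emission fluorescence.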
# [9] = qHTS assay for small molecule activators of the human pregnane X receptor (PXR) signaling pathway (AID 720659; call rule not given here)
# [10] = target: Androgen receptor (Homo sapiens) (UniProt P10275); experiment: qHTS assay for small molecule agonists of androgen receptor signaling (AID 588515; active = well fitted curve in the direction sought with a large enough effect in the signal ratio, with a control signal flat; the % refers to the signal ratio); conditions: AR-UAS-bla HEK293, beta-lactamase ratio, agonist 16 h; stronger effect = higher value
# Chain of Androgen receptor (Homo sapiens) (P10275 whole entry, looked up): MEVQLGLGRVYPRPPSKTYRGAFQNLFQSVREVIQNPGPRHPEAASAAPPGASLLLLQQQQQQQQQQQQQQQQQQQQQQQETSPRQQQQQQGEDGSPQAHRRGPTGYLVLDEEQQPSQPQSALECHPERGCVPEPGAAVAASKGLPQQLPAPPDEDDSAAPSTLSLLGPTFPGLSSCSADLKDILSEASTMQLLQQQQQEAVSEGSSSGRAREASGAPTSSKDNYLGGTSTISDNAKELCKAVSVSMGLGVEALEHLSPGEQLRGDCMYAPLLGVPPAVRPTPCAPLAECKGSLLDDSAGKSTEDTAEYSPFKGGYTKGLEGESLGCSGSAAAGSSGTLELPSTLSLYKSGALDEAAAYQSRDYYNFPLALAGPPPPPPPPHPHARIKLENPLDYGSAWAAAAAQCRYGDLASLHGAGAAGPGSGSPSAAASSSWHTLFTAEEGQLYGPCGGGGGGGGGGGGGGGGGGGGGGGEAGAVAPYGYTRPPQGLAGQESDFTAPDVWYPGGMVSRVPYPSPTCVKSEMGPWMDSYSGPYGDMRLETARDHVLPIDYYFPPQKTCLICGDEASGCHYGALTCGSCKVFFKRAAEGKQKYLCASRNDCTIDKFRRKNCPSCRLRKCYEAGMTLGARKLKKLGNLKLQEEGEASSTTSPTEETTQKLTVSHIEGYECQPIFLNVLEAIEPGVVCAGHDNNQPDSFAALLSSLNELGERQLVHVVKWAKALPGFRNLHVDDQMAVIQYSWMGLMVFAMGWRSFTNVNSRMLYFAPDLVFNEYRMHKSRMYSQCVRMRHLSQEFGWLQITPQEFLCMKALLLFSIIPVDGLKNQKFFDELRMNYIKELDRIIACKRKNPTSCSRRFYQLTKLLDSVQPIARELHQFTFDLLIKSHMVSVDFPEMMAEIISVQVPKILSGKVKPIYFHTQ
# In short: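 Stimulation of an AR-responsive β-lactamase reporter in GripTite HEK293 cells was measured after 16 h compound exposure at 37 °C, via CCF4 fluorescence after 2 h RT. EC50 from Hill fits, normalized to R1881 at 30 nM.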
Compound,Potency [1],Potency [2],activation [3] [%],Potency [4],activation [5] [%],Potency [6],Potency [7],Potency [8],outcome [9],activation [10] [%]
CCCCOCN(C(=O)CCl)c1c(CC)cccc1CC,inactive,inactive,-1.18,24.3 µM (active),-3.81,–,–,–,–,–
CC(C)=CC1[C@H](C(=O)OCc2cccc(Oc3ccccc3)c2)C1(C)C (some centres undefined),inactive,inactive,1.86,–,–,inactive,–,–,–,–
Cc1cccc2sc3nncn3c12,inactive,inactive,–,2.73 µM (active),0.0956,inactive,inactive,–,–,–
CCc1cc(C)cc(CC)c1-c1c(OC(=O)C(C)(C)C)n2n(c1=O)CCOCC2,inactive,inactive,-0.342,inactive,-1.54,inactive,inactive,inactive,–,–
CC(C)(C)[C@@H](O)/C(=C\c1ccc(Cl)cc1Cl)n1cncn1,inactive,44.7 µM (active),-11.9,68.6 µM (active),–,–,–,–,–,–
CCCCNC(=O)OCC#CI,inactive,–,–,–,–,–,–,–,inactive,–
CCOP(=O)(OCC)SCS(=O)(=O)C(C)(C)C,inactive,–,–,–,-0.0868,inactive,inactive,inactive,inactive,11.8
COP(=O)(OC)OC(Br)C(Cl)(Cl)Br (centres undefined),inactive,inactive,-8,24.3 µM (active),–,inactive,22.4 µM (active),inactive,–,4.22
O=S(=O)(c1ccc(Cl)cc1)c1cc(Cl)c(Cl)cc1Cl,inactive,–,–,27.3 µM (active),–,–,–,–,–,–
CO/N=C(/C(=O)OC)c1ccccc1COc1ccccc1C,inactive,–,-0.293,12.2 µM (active),-0.43,–,–,–,inactive,–
CC(C)(C)C(O)C(Oc1ccc(-c2ccccc2)cc1)n1cncn1 (centres undefined),inactive,inactive,–,68.6 µM (active),-1.06,inactive,inactive,–,–,-4.84
COC(=O)/C=C(\C)OP(=O)(OC)OC,inactive,–,-1.06,inactive,–,inactive,–,–,–,–
Clc1ccc(-c2cc(Cl)c(Cl)cc2Cl)cc1Cl,inactive,–,-2.9,–,5.08,–,inactive,–,inactive,-4.76
COC[C@H](C)N(C(=O)CCl)c1c(C)csc1C,inactive,inactive,-4.92,19.3 µM (active),–,inactive,inactive,–,–,–
